# Test results reported in article PMC8384837, “Expanding the binding specificity for RNA recognition by a PUF domain”.
# Biological target: PUM1 PUF domain R5-GSR (Homo sapiens, UniProt Q14671 828-1176, C1007G;R1008S;Q1011R)
# Assay: yeast three-hybrid, YBZ-1, SC-Leu-His + 0.5 mM 3-AT, 4 days
# Conditions: tags: N-Gal4 AD-HA kept; label: inside an RPR1-promoter hybrid RNA with tandem MS2 sites; ssRNA
# In short: (§1)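 The interaction score is the log change in variant frequency from input to selection. Scores were computed in log2 with a pseudocount of 1 for absent variants, using Illumina sequencing of PCR-amplified repeat regions. The input came from four days on SC-Leu and the selection from four days on SC-Leu-His + 0.5 mM 3-AT. The cells were strain YBZ-1 (LexA–MS2 coat fusion, HIS3 reporter) co-expressing Pumilio-1 PUF domain libraries and matching RNA elements from a centromeric plasmid.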
row,Sequence,binding signal
1,GGCUAGAACUAGUGGAUCCCCCGGCGCCCGGCGGCUCGAGCCCGGGUAAGUGUCAAUAGUCUGCAUGCCGCCGGGCGCCAUGCCUGCAGGUCGACUCUAGAAAACAUG,5.07 log2 enrichment (interaction score)
2,GGCUAGAACUAGUGGAUCCCCCGGCGCCCGGCGGCUCGAGCCCGGGUAAGUGUAAAUAGUCUGCAUGCCGCCGGGCGCCAUGCCUGCAGGUCGACUCUAGAAAACAUG,1.75 log2 enrichment (interaction score)
3,GGCUAGAACUAGUGGAUCCCCCGGCGCCCGGCGGCUCGAGCCCGGGUAAGUGUUAAUAGUCUGCAUGCCGCCGGGCGCCAUGCCUGCAGGUCGACUCUAGAAAACAUG,3.01 log2 enrichment (interaction score)

# Biological target: PUM1 PUF domain R5-ERF (Homo sapiens, UniProt Q14671 828-1176, C1007E;Q1011F)
# Assay: as above
# Conditions: tags: N-Gal4 AD-HA kept; label: inside an RPR1-promoter hybrid RNA with tandem MS2 sites; ssRNA
# In short: as §1
row,Sequence,binding signal
1,GGCUAGAACUAGUGGAUCCCCCGGCGCCCGGCGGCUCGAGCCCGGGUAAGUGUCAAUAGUCUGCAUGCCGCCGGGCGCCAUGCCUGCAGGUCGACUCUAGAAAACAUG,3.35 log2 enrichment (interaction score)
2,GGCUAGAACUAGUGGAUCCCCCGGCGCCCGGCGGCUCGAGCCCGGGUAAGUGUAAAUAGUCUGCAUGCCGCCGGGCGCCAUGCCUGCAGGUCGACUCUAGAAAACAUG,2.71 log2 enrichment (interaction score)
3,GGCUAGAACUAGUGGAUCCCCCGGCGCCCGGCGGCUCGAGCCCGGGUAAGUGUUAAUAGUCUGCAUGCCGCCGGGCGCCAUGCCUGCAGGUCGACUCUAGAAAACAUG,3.92 log2 enrichment (interaction score)

# Biological target: PUM1 PUF domain R5-KRG (Homo sapiens, UniProt Q14671 828-1176, C1007K;Q1011G)
# Assay: as above
# Conditions: tags: N-Gal4 AD-HA kept; label: inside an RPR1-promoter hybrid RNA with tandem MS2 sites; ssRNA
# In short: as §1
row,Sequence,binding signal
1,GGCUAGAACUAGUGGAUCCCCCGGCGCCCGGCGGCUCGAGCCCGGGUAAGUGUCAAUAGUCUGCAUGCCGCCGGGCGCCAUGCCUGCAGGUCGACUCUAGAAAACAUG,3.68 log2 enrichment (interaction score)
2,GGCUAGAACUAGUGGAUCCCCCGGCGCCCGGCGGCUCGAGCCCGGGUAAGUGUAAAUAGUCUGCAUGCCGCCGGGCGCCAUGCCUGCAGGUCGACUCUAGAAAACAUG,1.97 log2 enrichment (interaction score)
3,GGCUAGAACUAGUGGAUCCCCCGGCGCCCGGCGGCUCGAGCCCGGGUAAGUGUUAAUAGUCUGCAUGCCGCCGGGCGCCAUGCCUGCAGGUCGACUCUAGAAAACAUG,4.3 log2 enrichment (interaction score)

# Biological target: PUM1 PUF domain R4-DWC (Homo sapiens, UniProt Q14671 828-1176, N971D;H972W;Q975C)
# Assay: as above
# Conditions: tags: N-Gal4 AD-HA kept; label: inside an RPR1-promoter hybrid RNA with tandem MS2 sites; ssRNA
# In short: as §1
row,Sequence,binding signal
1,GGCUAGAACUAGUGGAUCCCCCGGCGCCCGGCGGCUCGAGCCCGGGUAAGUGUAAAUAGUCUGCAUGCCGCCGGGCGCCAUGCCUGCAGGUCGACUCUAGAAAACAUG,2.81 log2 enrichment (interaction score)
2,GGCUAGAACUAGUGGAUCCCCCGGCGCCCGGCGGCUCGAGCCCGGGUAAGUGUACAUAGUCUGCAUGCCGCCGGGCGCCAUGCCUGCAGGUCGACUCUAGAAAACAUG,2.72 log2 enrichment (interaction score)
3,GGCUAGAACUAGUGGAUCCCCCGGCGCCCGGCGGCUCGAGCCCGGGUAAGUGUAUAUAGUCUGCAUGCCGCCGGGCGCCAUGCCUGCAGGUCGACUCUAGAAAACAUG,2.64 log2 enrichment (interaction score)

# Biological target: PUM1 PUF domain R5-GKE (Homo sapiens, UniProt Q14671 828-1176, C1007G;R1008K;Q1011E)
# Assay: as above
# Conditions: tags: N-Gal4 AD-HA kept; label: inside an RPR1-promoter hybrid RNA with tandem MS2 sites; ssRNA
# In short: as §1
row,Sequence,binding signal
1,GGCUAGAACUAGUGGAUCCCCCGGCGCCCGGCGGCUCGAGCCCGGGUAAGUGUCAAUAGUCUGCAUGCCGCCGGGCGCCAUGCCUGCAGGUCGACUCUAGAAAACAUG,1.37 log2 enrichment (interaction score)
2,GGCUAGAACUAGUGGAUCCCCCGGCGCCCGGCGGCUCGAGCCCGGGUAAGUGUGAAUAGUCUGCAUGCCGCCGGGCGCCAUGCCUGCAGGUCGACUCUAGAAAACAUG,4.81 log2 enrichment (interaction score)
3,GGCUAGAACUAGUGGAUCCCCCGGCGCCCGGCGGCUCGAGCCCGGGUAAGUGUUAAUAGUCUGCAUGCCGCCGGGCGCCAUGCCUGCAGGUCGACUCUAGAAAACAUG,2.85 log2 enrichment (interaction score)
